# Assay outcomes deposited in PubChem BioAssay by several laboratories.
# sPLA2-III inh: Blocks human group III sPLA2 activity; Q9NZ20; AID 743126; hit rate 0.56% among 370,000; QFRET BODIPY PC-A2 liposome hydrolysis, fluorescence; inhibition, % at 12.2 µM;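 active = inhibition above mean plus 3 SD of compounds lying within the high and low control bounds, cut at about 19% in these data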;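 also: 0% = median of test compound wells and 100% = no enzyme DMSO wells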
# CTSL1 counter: cathepsin L1 inhibition, PFM18AAP counter-screen; hit rate 0.49% among 300,000; inhibition, % at 5.96 µM; recombinant F. hepatica cathepsin L1, Z-Leu-Arg-MCA fluorescence;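 active = inhibition above the mean of all tested compounds plus 3 SD, set per screening campaign, cut at about 17% in these data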;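 also: 0% = plate median of test compound wells and 100% = 1 µM Z-Phe-Ala-diazomethylketone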
# A3G deaminase: blocks human APOBEC3G single-stranded DNA deamination; hit rate 0.28% among 330,000; recombinant A3G, ssDNA deamination FAM/TAMRA fluorescence; AID 493012; inhibition, % at 20 µM;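 active = inhibition of at least 40% at 20 µM, with no more than 30% in the related APOBEC3A deaminase screen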;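 also: plate controls were DMSO wells with A3G for no effect and wells lacking A3G enzyme for full effect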
# NALP1 inh: NALP1 inhibition. S. cerevisiae NALP1/ASC/caspase-1 growth, X-gal OD620, 72 h. inhibition, % at 10 µM. hit rate 0.61% among 280,000; in the data active = inhibition mostly above about 24%, no sharp cut-off; inactive = mostly below about 32%
# A3A deaminase: human APOBEC3A DNA deaminase inhibition; recombinant A3A, FAM/TAMRA ssDNA deamination fluorescence; inhibition, % at 20 µM; AID 493011; hit rate 0.41% among 330,000;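 active = at least 40% inhibition at 20 µM here, with at most 30% in a related deaminase screen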;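 also: plate controls were A3A with DMSO for no effect and wells lacking A3A enzyme for full effect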
# Target sequence (P31941 whole entry, looked up): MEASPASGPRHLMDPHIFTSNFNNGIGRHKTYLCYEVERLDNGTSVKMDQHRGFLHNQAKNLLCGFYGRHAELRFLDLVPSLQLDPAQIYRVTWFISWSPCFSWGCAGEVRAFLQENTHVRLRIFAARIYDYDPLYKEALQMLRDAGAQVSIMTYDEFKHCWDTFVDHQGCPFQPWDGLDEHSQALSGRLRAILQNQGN
# APOBEC3A confirm: confirmation of human APOBEC3A DNA deaminase inhibitors. shares compounds with A3A deaminase. recombinant A3A, ssDNA deaminase UDG fluorescence assay. inhibition, % at 20 µM. hit rate 63% among 1,400. AID 493151;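 active = inhibition reaching a set limit, 80% of the first screen's cutoff, at 20 µM in any replicate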;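 also: plate controls were DMSO wells with A3A for no effect and wells lacking A3A enzyme for full effect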
# UDG A3A counter: counter-screen for APOBEC3A inhibitors: UDG; shares compounds with A3A deaminase; UDG counterscreen, FAM/TAMRA uracil oligo fluorescence; inhibition, % at 20 µM; 1,000 tested, under 10 active; AID 504714; call rule not given here
# * = called active by the depositor; . = not tested or not shown. Shown are actives, neighbours in structure and some others; about 2% of the full set was active somewhere.
SMILES,sPLA2-III inh,CTSL1 counter,A3G deaminase,NALP1 inh,A3A deaminase,APOBEC3A confirm,UDG A3A counter
CC(C)(C)N1Cc2nnn(Cc3ccccc3)c2-c2cc(N3CCCC3)ccc2S1(=O)=O,6.3,.,.,.,.,.,.
CCN(CC)C(=O)CC[C@H]1CC[C@]2(CCCN(Cc3ccccn3)C2)O1,8.2,.,.,.,.,.,.
N#CCC[C@@H]1CC[C@]2(CCCN(C(=O)C3CCCC3)C2)O1,3.7,.,.,.,.,.,.
COc1ccccc1OC(C)C(=O)N1CCN(Cc2ccc3c(c2)OCO3)CC1 (stereo not given),-2.9,-0.8,13.2,-20.2,57.2*,48.5*,-3.4
COC(=O)[C@H]1C[C@]2(C(/C=C(\C)CCC=C(C)C)S(=O)(=O)c3ccccc3)c3ccccc3N[C@H]2N1 (stereo not given in full),-10.4,.,.,.,.,.,.
COc1ccc(C(C)NC(=S)NC2CCCC2)cc1OC (stereo not given),8.3,-2.8,-4.4,6.2,-1.8,.,.
CCCCn1c(N)c(N(CC)C(=O)c2c(CC)noc2C)c(=O)[nH]c1=O,9.9,1.2,-6.5,.,2.2,.,.
CC(C)c1ccc(C(=O)Nc2cc(Cl)ccc2C(=O)O)cc1,-25.6,.,.,.,.,.,.
COC(=O)CCC(=O)OC1(C)C(=O)C=C2C=C3CCCN3C=C2C1=O (stereo not given),-6.2,2.0,42.8,.,54.2,.,.
CCCCCn1ccc(=N)cc1,2.7,0.0,28.4,-8.7,62.2*,71.8*,-3.4
O=C(/C=C/c1ccco1)N1CCN(S(=O)(=O)c2ccccc2)CC1,-3.5,.,14.4,.,41.1*,28.6,.
Cc1ccc2c(c1)-c1c(cnn1CC(=O)NCCc1ccc(O)cc1)CO2,-4.7,.,.,.,.,.,.
CC(=NNc1cc(C)c2ccccc2n1)c1ccccn1,1.7,.,.,.,.,.,.
Cc1nn(C(C)C(=O)Nc2ccc(Cl)cn2)c(C)c1[N+](=O)[O-] (stereo not given),-2.3,6.2,-1.1,19.2,52.0*,8.8,-0.4
Cc1ccc(S(=O)(=O)N2CCC(C(=O)Nc3ccc(N4CCOCC4)cc3)CC2)cc1C,-2.0,.,4.1,.,43.4*,11.0,.
COC(=O)C1=C(C)N(Cc2ccccc2)C(=NCCc2cccnc2)N[C@H]1c1ccc(Br)cc1,.,.,11.9,.,44.9*,54.3*,2.1
COC(=O)[C@]12C[C@H](CC(=O)NCCC(C)C)C(=O)N(Cc3ccc(Cl)cc3Cl)C1=C[C@H](C(C)C)O[C@@H]2C1CC1,-1.4,.,.,.,.,.,.
S=c1[nH]nc(-c2ccco2)n1/N=C/C=C/c1ccco1,12.4,2.7,72.9,34.8,62.5,.,.
CN(C(=O)COC(=O)c1ccc2c(c1)OCO2)C1CCCCC1,2.8,.,-4.1,.,-1.9,.,.
Cn1c(N)c(C(=O)COC(=O)COc2ccc(C#N)cc2)c(=O)n(C)c1=O,-2.0,-4.3,-8.3,2.6,91.5*,3.2,4.8
Cc1cccc(N2CCN(C(=O)CCS(=O)(=O)c3ccc(Br)cc3)CC2C)c1 (stereo not given),-7.4,-3.8,17.6,14.4,44.7*,28.8,.
COc1ccccc1NC1=C(Cl)C(=O)N(c2ccccc2)C1=O,4.8,0.5,13.4,27.5,1.5,.,.
Cc1ccc(C(=O)NCC(=O)OCC(=O)c2ccc3c(c2)OCCO3)cc1C,-5.6,-19.2,-4.6,3.5,3.9,.,.
C=CC#CC1(O)CC(C)[N+](C)(C)CC1C (stereo not given),2.8,-1.2,27.8,3.4,55.8*,70.7*,-1.2
Cn1ccc2ccc(-c3ccc4c(c3)[C@]3(CCC[C@@H](OCc5ccccc5)[C@@H]3NC(=O)CCc3ccccc3)C(=O)N4Cc3ccccc3)cc21,10.6,.,.,.,.,.,.
Cc1ccc(-c2cc(C(=O)NN=Cc3ccc(F)cc3)[nH]n2)cc1C,9.2,.,.,.,.,.,.
CN(C)Cc1c(C(=O)N/N=C/c2ccncc2)nnn1-c1nonc1N,-2.1,-5.5,-8.8,0.5,48.0*,0.4,-1.1
COc1ccc(N=C(N)NC(=O)OCc2ccccc2)cc1,4.6,.,.,.,.,.,.
C[N+]1(C)CCC(=C2c3ccccc3CC(=O)c3sccc32)CC1,2.4,-3.4,27.6,1.2,52.2*,53.2*,.
O=C(O)C1CCCCC1C(=O)Nc1cccc(Br)c1 (stereo not given),3.2,-0.1,24.1,.,94.3*,90.9*,.
